# In all, about 360,000 compounds went through this assay and about 3,800 (1.1%) were called active. This is one part of a sample in which actives are shown more often than they occur.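 How the source made its calls: active means compounds causing at least 50% loss of cell viability in the single-dose screen, relative to plate controls; inactive means the rest.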
# Assay: viability loss with TRAIL in NB7+C8 cells, primary screen, TRAIL sensitizer project, cell-based, ATPlite luminescence (AID 624354)
# Conditions: at 10 µM, stronger effect = higher value
row,Structure (SMILES),"inhibition (viability loss, TRAIL sensitization)"
1,Cc1c(CNCCc2ccccc2)c(C(=O)O)c(C)n1-c1ccccc1,-25.6% (inactive)
2,CCCc1cc(=O)[nH]c(SCC(=O)N2C(C)CCCC2C)n1 (configuration not stated),-9.5% (inactive)
3,COc1ccc2oc(N)nc2c1,4.55% (inactive)
4,COc1cc(/C=C2\Oc3ccc(C#Cc4ccc(O)cc4)cc3C2=O)cc(OC)c1,64.7% (active)
5,Cc1csc(SCC(=O)Nc2ccc(C)c(S(=O)(=O)N(C)C)c2)n1,1.13% (inactive)
6,COc1cc(C=NC2CCCCC2)ccc1O,-2.08% (inactive)
7,COc1ccc(Br)cc1CN(C)C(=O)C1CC(=O)N(C2CCCC2)C1 (configuration not stated),-13.6% (inactive)
8,CN1CCN(c2ccc(NC(=O)c3ccc4c(c3)OCCO4)cc2Cl)CC1,42.3% (inactive)
9,CCCCC(O)(CCCC)C(=O)NN(C(=O)CCl)c1ccccc1,82.8% (active)
10,CCOC(=O)C/C(C)=N\Nc1ccc([N+](=O)[O-])cc1[N+](=O)[O-],-7.23% (inactive)
11,FC(F)(F)Oc1ccc(-c2cn3cccnc3n2)cc1,34.5% (inactive)
12,Cc1cc(=O)[nH]c(N/N=C/c2c(C)nn(-c3ccccc3Cl)c2Cl)n1,-2.12% (inactive)
13,O=C(NNC(=O)c1ccccc1O)c1ccccc1O,59.8% (active)
14,COc1cc2c(cc1OC)C(C)N(S(=O)(=O)c1cnc(Cl)c(Cl)c1)CC2 (configuration not stated),75.2% (active)
15,Cc1cccc(C)c1NC(=O)C(c1cccc2ccccc12)n1c(=O)c(-c2ccco2)nc2ccccc21 (configuration not stated),-6.27% (inactive)
16,O=C(Nc1cccc(C(F)(F)F)c1)c1ccc(N2CCNCC2)c([N+](=O)[O-])c1,35.7% (inactive)
17,O=C(CP(=O)(c1ccccc1)c1ccccc1)N1CCOCC1,-4.37% (inactive)
18,Cc1ccccc1OCC(=O)NCC(=O)OCC(=O)c1ccc2ccccc2c1,-20.2% (inactive)
19,COc1ccc(NC(=O)c2ccc(OC)cc2)cc1,50.5% (active)
20,Cc1nc2ccc(S(=O)(=O)NCC(=O)NCCN3CCCCC3C)cc2s1 (configuration not stated),-1.47% (inactive)
21,O=C(CSC(=S)N1CCCCC1)c1c(F)cccc1F,3.44% (inactive)
22,COC(C(=O)Nc1ccc(S(=O)(=O)Nc2ccc(C)c(C)c2)cc1)c1ccccc1 (configuration not stated),5.37% (inactive)
23,Cc1ccc(S(=O)(=O)NNC(=S)NC(C)(C)C)cc1,-2.34% (inactive)
24,COC(=O)c1ccc(C2C3=C(Nc4nnnn42)c2ccccc2OC3)cc1 (configuration not stated),-2.52% (inactive)
25,C=CCOc1ccc(/C=C2\SC(=S)N(CCC(=O)O)C2=O)cc1,56.9% (active)

row,Structure (SMILES),"inhibition (viability loss, TRAIL sensitization)"
1,COCCn1c(SCC(=O)Nc2nc(C)cs2)nnc1C(C)C,-5.23% (inactive)
2,COc1ccc(CNC(=O)COC(=O)c2sccc2C)cc1OC,-16.5% (inactive)
3,CCOC(=O)C1=C(C)OC(N)=C(C#N)C1c1cncc(-c2ccc(F)cc2)c1 (configuration not stated),-2.49% (inactive)
4,CCOC(=O)c1c(NC(=O)COC(=O)c2ccc(S(=O)(=O)C(F)F)cc2)sc(C(=O)N(C)C)c1C,-18.3% (inactive)
5,Cc1cccc(NC(=O)c2nc(S(=O)(=O)Cc3ccccc3)ncc2Cl)c1,86.5% (active)
6,Cc1ccccc1N(C(=O)CNC(=O)c1cccs1)C(C(=O)NC1CCCC1)c1ccncc1 (configuration not stated),34.8% (inactive)
7,COC(=O)/C(=C\Nc1ccccc1)NC(=O)c1ccc(Cl)cc1Cl,10.1% (inactive)
8,NC(N)=N/N=C/c1ccc(OCc2ccc(Cl)cc2Cl)cc1,50.1% (active)
9,COc1ccc(OC)c(NC(=O)c2ccc3c(c2)C(=O)N(c2ccc(OC(C)=O)cc2)C3=O)c1,-0.949% (inactive)
10,O=C(NCCCN1CCN(c2ccccc2F)CC1)C1CCC(=O)N1C1CCCCC1 (configuration not stated),0.0726% (inactive)
11,O=C(NCc1ccccn1)[C@@H]1CCCN1C(=O)[C@@H]1CCCN1C(=O)c1ccccc1,-14% (inactive)
12,O=C(Nc1nnc(Cc2ccc(Cl)cc2)s1)c1ccncc1,-4.66% (inactive)
13,C[C@H](NC(=O)C1CC(=O)N(c2ccc3c(c2)OCCO3)C1)C(=O)N1CCC(C(=O)O)CC1 (some centres not stated),-9.83% (inactive)
14,COc1cc(C=O)ccc1Oc1nnnn1-c1ccccc1,9.4% (inactive)
15,O=C(COC(=O)c1ccco1)Nc1ccc(Cl)cn1,-1.44% (inactive)
16,COC(=O)c1cc(NS(=O)(=O)c2ccc3c(c2)c(=O)n(C)c(=O)n3C)cc(C(=O)OC)c1,15.9% (inactive)
17,CN(Cc1ccccc1)C(=O)COC(=O)/C=C/c1ccc2c(c1)OCO2,-10.8% (inactive)
18,CCOc1cc(/C=N/NC(=O)c2c(C)nc3ccc(Cl)cn23)ccc1O,-7.66% (inactive)
19,Cc1cn([C@H]2C[C@H](O)[C@@H](CNC(=O)[C@H](N)Cc3cccnc3)O2)c(=O)[nH]c1=O,-0.759% (inactive)
20,CC(C)(C)NC(=O)C(CCc1ccccc1)n1c(=O)c(-c2ccccc2)nc2ccccc21 (configuration not stated),-2.69% (inactive)
21,CCCCN(CC)C(=O)CN(C)S(=O)(=O)c1cccc2nsnc12,4.95% (inactive)
22,N#Cc1ccc(CN2CCN(CC(=O)Nc3ccccc3C(=O)NC3CC3)CC2)cc1,-1.82% (inactive)
23,CCCCCc1c(-c2cccc(Br)c2)ncn1CCc1ccccc1OC,23.2% (inactive)
24,Cc1ccccc1C(OCCN(C)C)C1CCCCC1 (configuration not stated),-0.767% (inactive)
25,CC(C)Nc1ccc(-n2nc3ccccc3[n+]2[O-])cc1,54.6% (active)

row,Structure (SMILES),"inhibition (viability loss, TRAIL sensitization)"
1,O=C(NCCO)C(=O)NCC(c1ccc2c(c1)OCO2)N1CCN(c2ccc(F)cc2)CC1 (configuration not stated),-13% (inactive)
2,Cc1ccccc1C(=O)NNC(=O)CN1C(=O)c2ccccc2C1=O,-2.34% (inactive)
3,COC(=O)c1sc(NC(=O)COC(=O)C2CCC2)c(C(=O)OC)c1C,-0.357% (inactive)
4,CCCNC(=S)N1CCC(NC(=O)C23CC4CC(CC(C4)C2)C3)CC1,26.6% (inactive)
5,CCOC(=O)C1=C(O)/C(=C/c2cc(C)n(-c3ccccc3)c2C)N=C1C,-20.2% (inactive)
6,Cc1cnc(NC(=O)Cn2cnc3c2c(=O)n(C)c(=O)n3C)s1,-2.16% (inactive)
7,CC(C)CCNC(=O)c1ccc2c(Cl)c3c(nc2c1)CCC3,63.8% (active)
8,CCOC(=O)/C(=C\c1ccc([N+](=O)[O-])cc1)C(=O)c1cc(C(C)=O)c(Nc2ccccc2)s1,85.2% (active)
9,C=CCCC(=O)N1C[C@H]2CON(C)[C@H]2C[C@H]1c1cccc(Nc2ccccc2)c1,-0.674% (inactive)
10,CCOc1ccccc1/C=N/Nc1nc2ccccc2o1,-8.7% (inactive)
11,COCCCNC(=O)c1cccc2c(-c3ccc(O)c(OC)c3)coc12,14.2% (inactive)
12,COc1cccc2c1C(=O)c1c(O)c3c(c(O)c1C2=O)CC(O)(C(C)=NNC(=O)c1ccc(Cl)c(Cl)c1)CC3OC1CC(N)C(O)C(C)O1 (configuration not stated),55.5% (active)
13,O=c1oc(/C=C/c2ccccc2)nc2ccccc12,77.8% (active)
14,CC(=O)Nc1ccc(C(=O)NNC(=O)CCCCC(=O)NNC(=O)c2ccc(NC(C)=O)cc2)cc1,-1.99% (inactive)
15,CC(C)NC(=O)CSc1nnc(COc2ccccc2Cl)o1,11.2% (inactive)
16,CCN(C(=O)CN1C(=O)/C(=C/c2ccc(F)cc2)SC1=S)C1CCS(=O)(=O)C1 (configuration not stated),-9.46% (inactive)
17,CC(C(=O)Nc1ccccc1-c1ccccc1)N1CCOCC1 (configuration not stated),-42% (inactive)
18,O=C(CNC(=O)c1cc(=O)[nH]c2ccccc12)Nc1ccc(F)c(F)c1,-6.89% (inactive)
19,CCOc1ccc(-c2nnc(-c3ccco3)o2)cc1,55.3% (active)
20,O=C(Nc1ccccc1)c1ccc2c(c1)OCCCO2,78% (active)
21,Cc1ccc(NC(=O)CCCNC(=O)c2ccc(Cl)cc2)cc1S(=O)(=O)N1CCOCC1,3.06% (inactive)
22,Cc1ccc(S(=O)(=O)N(C)CC(=O)N2CCc3ccccc32)cc1,-3.97% (inactive)
23,O=C(Cc1nc2ccccc2[nH]c1=O)c1ccc(Cl)cc1,60.2% (active)
24,COc1ccc(COC(=O)c2n[nH]c3ccccc23)cc1F,-10.3% (inactive)
25,CCOC(=O)c1c(C)[nH]c2c1-c1ccccc1C(=O)C2=O,94% (active)

row,Structure (SMILES),"inhibition (viability loss, TRAIL sensitization)"
1,O=C(O)c1ccc(N/N=C/c2ccc3ncccc3c2)cc1,18.4% (inactive)
2,COc1cc2c(cc1OC)CN(C(=O)c1cc(S(=O)(=O)N3CCCCC3)ccc1Cl)CC2,1.71% (inactive)
3,CC(C)C[C@H]1CNC(=S)N1C[C@H]1CCCN1C[C@H](Cc1ccc(O)cc1)N1C[C@H](Cc2ccc(O)cc2)N(CC2CCCCC2)C1=S,9.11% (inactive)
4,COc1ccc(N2CCN(C(=O)C3CCN(S(=O)(=O)c4ccc(C)cc4)CC3)CC2)cc1,-4.63% (inactive)
5,CN(CC(=O)Nc1cccc(F)c1)C(=O)C1CC(=O)N(CCc2ccccc2)C1 (configuration not stated),0.466% (inactive)
6,COC(=O)c1sc(NC(=O)c2ccc(OC)cc2OC)nc1C,82.4% (active)
7,COc1cccc(C(NC(C)=O)c2nc(-c3ccccc3OC)cs2)c1 (configuration not stated),2.76% (inactive)
8,N=c1c2c3c(sc2nc2n1CCCCC2)CCCC3,0.553% (inactive)
9,N/C(=N\OC(=O)CCC1CCCCC1)c1ccccn1,-5.71% (inactive)
10,CC(=C/c1ccccc1)/C=N/NC(=O)c1cc(C)oc1C,54.5% (active)
11,Cc1ccc(OCCNC(=O)CN2C(=O)NC3(CCCC3)C2=O)cc1,-18.7% (inactive)
12,CSCCC(NC(N)=O)C(=O)N(C)CC(=O)Nc1ccc(C)cc1 (configuration not stated),-24.9% (inactive)
13,Cc1cc(NC(=O)CCC(=O)N(Cc2ccccc2)C(C(=O)NC2CCCC2)c2ccc(C)o2)no1 (configuration not stated),-0.804% (inactive)
14,CC(=O)Nc1cccc(C(=O)OCC(=O)NCc2cc(C)c(O)c(C)c2)c1,-2.97% (inactive)
15,Nc1nc(NC(=O)/C=C/c2ccccc2)nn1-c1ccccc1,15% (inactive)
16,O=C(Nc1ccn(Cc2ccccc2F)n1)c1ccc(COc2ccc(Cl)cc2Cl)o1,11.2% (inactive)
17,Cc1nn(-c2ccccc2)nc1C(=O)OCC(=O)N1CCCCC1C (configuration not stated),10.3% (inactive)
18,COc1ccc2occ(C(=O)c3ccc(N=C(C)N(C)C)cc3)c2c1,10.5% (inactive)
19,COc1cccc(-c2nc3cc(C)ccc3o2)c1,52.6% (active)
20,Cn1c(N)c(C(=O)COC(=O)/C=C/c2ccc(OC(F)F)cc2)c(=O)n(C)c1=O,-6.75% (inactive)
21,O=C(COC(=O)c1c(Cl)cccc1Cl)Nc1cccc(S(=O)(=O)NC2=NCCCCC2)c1,-2% (inactive)
22,COc1ccc(/C=C/c2noc(-c3ccccc3OC(C)=O)n2)cc1,12.1% (inactive)

# From PubChem BioAssay AID624354 (Sanford-Burnham Center for Chemical Genomics, 2012)
